# Experimental data taken from the supplement of paper PMC8728848.
# Shown is part of a subset that was picked to be rich in the strongest signals.
# Tests used:
# Experiment in all cases: glycan array binding signal (z-score within array); higher = stronger binding
# Conditions in all cases: glycan notation: IUPAC condensed, linker removed
# [1] = test system: Neu5Ac(a2-6)Gal(b1-4)GlcNAc(b1-3)Gal(b1-3)GlcNAc
# How it was run: (§1)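 Columns mapping to the same glycan were averaged after glycan names were converted to IUPAC-condensed notation. The data come from 3228 arrays in the Consortium for Functional Glycomics database, limited to those with an available protein sequence. Binding is reported as a within-array Z-score averaged across arrays of one protein sequence and across linkers.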
# [2] = test system: Neu5Ac(a2-6)GalNAc(b1-4)GlcNAc
# How it was run: as §1
# [3] = test system: Neu5Ac(a2-6)Gal(b1-4)GlcNAc(b1-2)[Neu5Ac(a2-3)Gal(b1-4)GlcNAc(b1-4)]Man(a1-3)[Neu5Ac(a2-3)Gal(b1-4)GlcNAc(b1-2)Man(a1-6)]Man(b1-4)GlcNAc(b1-4)GlcNAc
# How it was run: as §1
# [4] = test system: Neu5Ac(a2-6)Gal(b1-4)GlcNAc(b1-6)[Gal(b1-3)GlcNAc(b1-3)]Gal(b1-4)Glc
# How it was run: as §1
# [5] = test system: Neu5Ac(a2-6)Gal(b1-4)GlcNAc(b1-3)Gal(b1-4)GlcNAc(b1-3)Gal(b1-4)GlcNAc(b1-2)Man(a1-3)[Neu5Ac(a2-6)Gal(b1-4)GlcNAc(b1-3)Gal(b1-4)GlcNAc(b1-3)Gal(b1-4)GlcNAc(b1-2)Man(a1-6)]GalNAc
# How it was run: as §1
# [6] = test system: Neu5Ac(a2-6)Gal(b1-4)GlcNAc(b1-3)Gal(b1-4)[Fuc(a1-3)]GlcNAc(b1-3)Gal(b1-4)[Fuc(a1-3)]GlcNAc
# How it was run: as §1
# [7] = test system: Neu5Ac(a2-6)Gal(b1-4)GlcNAc(b1-3)[Neu5Ac(a2-6)Gal(b1-4)GlcNAc(b1-6)]GalNAc
# How it was run: as §1
# [8] = test system: Neu5Ac(a2-6)Gal(b1-4)GlcNAc6S
# How it was run: as §1
# [9] = test system: Neu5Ac(a2-6)Gal
# How it was run: as §1
# [10] = test system: Neu5Ac(a2-8)Neu5Ac(a2-3)Gal(b1-3)GalNAc(b1-4)[Neu5Ac(a2-3)]Gal(b1-4)Glc
# How it was run: as §1
# [11] = test system: Neu5Ac(a2-6)Gal(b1-4)GlcNAc(b1-3)Gal(b1-4)GlcNAc
# How it was run: as §1
# [12] = test system: Neu5Ac(a2-6)Gal(b1-4)GlcNAc(b1-3)GalNAc
# How it was run: as §1
# [13] = test system: Neu5Ac(a2-6)Gal(b1-4)GlcNAc
# How it was run: as §1
# [14] = test system: Neu5Ac(a2-6)Gal(b1-4)GlcNAc(b1-2)Man(a1-6)[Gal(b1-4)GlcNAc(b1-2)Man(a1-3)]Man(b1-4)GlcNAc(b1-4)GlcNAc
# How it was run: as §1
# [15] = test system: Neu5Ac(a2-8)Neu5Ac(a2-3)Gal(b1-3)GalNAc(b1-4)[Neu5Ac(a2-8)Neu5Ac(a2-3)]Gal(b1-4)Glc
# How it was run: as §1
# [16] = test system: Neu5Ac(a2-6)Gal(b1-4)GlcNAc(b1-2)[Neu5Ac(a2-6)Gal(b1-4)GlcNAc(b1-6)]Man(a1-6)[Neu5Ac(a2-6)Gal(b1-4)GlcNAc(b1-2)Man(a1-3)][GlcNAc(b1-4)]Man(b1-4)GlcNAc(b1-4)GlcNAc
# How it was run: as §1
# [17] = test system: Neu5Ac(a2-8)Neu5Ac(a2-3)Gal(b1-4)GlcNAc
# How it was run: as §1
# [18] = test system: Neu5Ac(a2-6)Gal(b1-4)GlcNAc(b1-2)Man(a1-6)Man(b1-4)GlcNAc(b1-4)GlcNAc
# How it was run: as §1
# [19] = test system: Neu5Ac(a2-6)Gal(b1-4)GlcNAc(b1-3)Gal(b1-4)GlcNAc(b1-6)[Gal(b1-3)]GalNAc
# How it was run: as §1
# [20] = test system: Neu5Ac(a2-6)GlcNAc(b1-4)GlcNAc
# How it was run: as §1
substance,measurement,setting,value
LcI (Legionella pneumophila),glycan array binding signal (z-score),[1],0.02
same,glycan array binding signal (z-score),[2],-0.669
"MIC3-MAR1b (Eimeria tenella), B6VCV4",glycan array binding signal (z-score),[3],2.99
same,glycan array binding signal (z-score),[4],1.38
AgI/II Vhelical-GFP (Streptococcus mutans),glycan array binding signal (z-score),[5],1.12
same,glycan array binding signal (z-score),[6],1.26
same,glycan array binding signal (z-score),[7],-0.298
same,glycan array binding signal (z-score),[8],-0.076
same,glycan array binding signal (z-score),[9],-0.257
same,glycan array binding signal (z-score),[10],-0.253
"SpGH101 (Streptococcus pneumoniae), Q8DR60",glycan array binding signal (z-score),[11],-0.199
same,glycan array binding signal (z-score),[12],2.23
same,glycan array binding signal (z-score),[13],-0.172
"BambL (Burhholderia ambifaria), Q0B4G1",glycan array binding signal (z-score),[14],-0.317
same,glycan array binding signal (z-score),[15],-0.308
"MIC3-MAR5 (Eimeria tenella), B6VCV4",glycan array binding signal (z-score),[10],3.86
AgI/IIC123-GFP (Streptococcus mutans),glycan array binding signal (z-score),[16],3.72
same,glycan array binding signal (z-score),[17],-0.506
Actinohivin (Actinomycete K97),glycan array binding signal (z-score),[8],-0.199
same,glycan array binding signal (z-score),[2],-0.197
same,glycan array binding signal (z-score),[9],-0.147
"SiiE (Salmonella typhimurium), A0A0H3NVH0",glycan array binding signal (z-score),[1],2.56
Epa22,glycan array binding signal (z-score),[18],0.268
same,glycan array binding signal (z-score),[5],3.15
same,glycan array binding signal (z-score),[19],0.044
same,glycan array binding signal (z-score),[4],0.104
same,glycan array binding signal (z-score),[13],-0.607
same,glycan array binding signal (z-score),[2],-0.394
same,glycan array binding signal (z-score),[20],-0.046
